The supplement of paper PMC9477273

test system: DRIVER-selected RNA biosensor (aptazyme) pool; test: maximum fold change of ribozyme cleavage across biosensor pool versus no-compound control; higher = stronger biosensor response (ligand inhibits cleavage); settings: 10 µM
Method: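 CleaveSeq: a pool of resynthesized hammerhead-ribozyme RNA biosensors (sTRSV scaffold with randomized loops, 1,730 sequences) was T7-transcribed at 37 °C for 15-30 min with a single compound at 10 µM. Cleaved and uncleaved products were counted by NGS, and fold change of cleavage was computed against the DMSO-only condition. The value is the maximum fold change of cleavage over all biosensors in the pool. About 255 compounds were tested individually.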

Compound	maximum fold change
CC12CCC(C(=O)O)(c3nc4ccc5ncccc5c4nc31)C2(C)C (stereo not given)	2.74
Cc1ccc(C(=O)/C=C2\Nc3ccccc3NC2=O)cc1C	7.35
Cc1cc2cc(CNC(=O)C3CCCC3)ccc2[nH]1	5.24
COc1ccc(/C=c2\s/c(=C/C(=O)c3ccc(C)cc3)[nH]c2=O)cc1OC	2.47
Cc1c(C(=O)NC2CCCCCC2)sc2ncnc(N3CCCCC3C)c12 (stereo not given)	2.58
Cc1cc2c(c(=O)n1CCN(C)C)C(c1cccc(Br)c1)C(C#N)=C(N)O2 (stereo not given)	2.39
Cc1nc(N2C(=O)c3oc4ccccc4c(=O)c3C2c2ccc(Cl)cc2)sc1C (stereo not given)	2.07
O=C(CCNC(=O)Cn1cnc2sc3c(c2c1=O)CCCC3)NCC1CCCO1 (stereo not given)	3.04
COc1ccc(/C=C/C(=O)Nc2nc3ccc(S(C)(=O)=O)cc3s2)cc1Br	3.76
Cc1cc(C2C(=O)c3ccccc3C2=O)nc2ccccc12	11.3
CC1CCN(S(=O)(=O)c2ccc3c(ccn3CC(=O)NCc3ccc(OC(C)C)cc3)c2)CC1	2.62
COCCNC(=O)c1ccc(CS(=O)Cc2ccc(Cl)cc2)o1 (stereo not given)	3.58
Cc1ccc(C(=O)N(Cc2ccccc2F)C2CCS(=O)(=O)C2)cc1 (stereo not given)	2.6
CCOc1cc(C(=O)C(=O)c2ccc(OC)c(OCC)c2)ccc1OC	2.92
COc1ccc(C=C2C(=O)c3ccccc3C2=O)c(C)c1	2.53
Cc1ccc(S(=O)(=O)NCC2CCC(C(=O)NCC(C)c3ccccc3)CC2)cc1 (stereo not given)	4.21
O=C(NCC(=O)N1CCOCC1)c1ccccc1	1.78
CCOc1cc2c(cc1OCC)C1C(C(=O)N(CC)Cc3ccccc3)c3ccccc3C(=O)N1CC2 (stereo not given)	3.54
Cc1oc(-c2ccccc2F)nc1CS(=O)(=O)CC(=O)NC1CCCC(C)C1C (stereo not given)	4.66
Cc1cc(C)c(Cn2c(C)c(CNCc3cccc(Cl)c3)c(C(=O)O)c2C)c(C)c1	1.74

Compound	maximum fold change
COc1ccc(-c2nn(C)c3sc(C(=O)N4CCC(C#N)CC4)cc23)cc1OC	7.42
Cc1oc(-c2ccccc2F)nc1CS(=O)(=O)CC(=O)N1CCC(Cc2ccccc2)CC1	4.04
CCOc1ccc(CCNC2=NS(=O)(=O)C(c3ccc(C)cc3)=C2C)cc1OCC	3.71
CN(C)CCNC(=O)CCn1c(=O)c2cccn2c2cccnc21	3.34
CCOC(=O)c1cc(-c2ccc(C)cc2)n(CC(=O)NC(C)CC)c1C (stereo not given)	2.38
CCO/C=N/c1oc(C)c(C)c1C#N	3.22
Cc1nn2c(-c3ccncc3)nnc2c2ccccc12	10.8
N/C(=N\OC(=O)N1CCOCC1)c1cccnc1	3.37
C=Cc1ccc(Cn2c(C(=O)O)c(CNCC3CCCO3)c3ccc(C)cc32)cc1 (stereo not given)	2.75
CC1=[N+](CCCS(=O)(=O)O)SC2C=CC(Cl)=CC12 (stereo not given)	1.77
COc1ccc(-c2cn3c4ccccc4n(N)c3n2)cc1OC	3.73
N/C(=N\OC(=O)N1CCOCC1)c1ccccn1	2.1
Cc1[nH]c2ccccc2c1/C=C1\C(=N)N2N=C(N3CCC(C)CC3)SC2=NC1=O	3.17
CCOC(=O)c1cnc2c(C)cc(Cl)cc2c1NCCCO	9.37
O=C1C2CC=C(Cl)CC2C(=O)N1CCO (stereo not given)	3.4
CS(=O)(=O)c1ccc2nc(NC(=O)c3cc4ccccc4o3)sc2c1	7.28
O=C(c1cc(-c2ccccc2)n[nH]1)N1CCn2c1nc1ccccc12	5.17
Cc1ccc(C(=O)N(Cc2ccccc2)c2ccccn2)cc1	2.65
CC1CCC(NC(=O)c2cc(C3CC3)n[nH]2)CC1 (stereo not given)	1.87
O=C(Cn1ncc2c1-c1ccccc1OC2)N1CCC(Cc2ccccc2)CC1	3.52
